# Measurements reported in ChEMBL document CHEMBL4513216, “Probing the Open Global Health Chemical Diversity Library for Multistage-Active Starting Points for Next-Generation Antimalarials” (ACS Infect Dis, 2020).
# Out of some 68,000 compounds screened, about 2,700 (4%) showed an effect of 50% or more. This excerpt belongs to a sample that is enriched for strong results.
# Tested on: Plasmodium berghei
# Test: Screen against P. berghei liver stage (PbLuc), transformed with Luciferase, at 2uM
# Format: functional, HepG2
# Details: tested at 2 uM
row,Structure (SMILES),INHIBITION
1,COc1cc(C(=O)N2CCCC2CC(=O)c2cnn(C)c2)ccc1F (configuration not stated),64.2%
2,Cc1cc(NC(=O)C(C)Cn2cc(Br)cn2)no1 (configuration not stated),0.55%
3,CCC(CC)C(=O)N1CCOC2(CNC2)C1,58.95%
4,CCC1CN(CCC(=O)N(C)C)CCN1CCOC (configuration not stated),-7.41%
5,CCOC(=O)Cc1csc(NC(=O)c2cc(=O)c(OC)c[nH]2)n1,-5.51%
6,CN(Cc1ccco1)C[C@H]1OC[C@@H]2CN(c3ncc(F)cn3)CC[C@@H]21,17.89%
7,CC(C)Nc1nnc(SCc2nnc(C(C)(C)C)o2)s1,13.91%
8,O=C(NCc1ccccn1)NCC(c1ccco1)N1CCCC1 (configuration not stated),53.61%
9,O=C(Cc1ccccc1)N1CCC(c2nnc(-c3ccccn3)o2)CC1,11.53%
10,Cn1cc(C(=O)N2CCCN(C3Cc4ccccc4C3)CC2)cn1,55.66%
11,COCCNc1nc(C2CCCC2)nc2c1CCNCC2,34.98%
12,CSC1(CNC(=O)NC(C)Cc2cccc(F)c2)CCOCC1 (configuration not stated),16.49%
13,COc1ccc(C(O)CNC(=O)Nc2cc(C)nn2C)cc1 (configuration not stated),34.83%
14,Cc1nc(C)c(C(C)NCc2c(C(C)C)nn(C)c2N(C)C)s1 (configuration not stated),-34.69%
15,Cc1cc(NC(=O)CN2CCCC2c2noc(C)n2)n(C)n1 (configuration not stated),50.76%
16,CCOc1ccccc1CCNC(=O)NCC(O)c1ccsc1 (configuration not stated),53.63%
17,CCN(Cc1ccncc1)C(=O)c1cn(CCCc2ccccc2)nn1,30.42%
18,CCNCc1ccc(OCc2ccc3c(c2)OCCO3)cc1,12.94%
19,COCC(O)CN1CCC(NC(=O)c2cscc2C)CC1 (configuration not stated),50.93%
20,CCOc1ncccc1CNc1nnc(C)c(C)c1C#N,-27.71%
21,O=C(Nc1c(N2CCCC2)cccc1N1CCCC1)c1cnccn1,19.33%

row,Structure (SMILES),INHIBITION
1,CN1[C@@H]2CC[C@H]1CN(C(=O)CCc1csc(N)n1)CC2,41.86%
2,Cn1c(C2CC2)nc2c1CCN(CCOc1cccc(F)c1)C2,-9.49%
3,Cc1ccc(F)cc1NC(=O)C1CCCN1C(=O)C(C)C (configuration not stated),15.27%
4,CC(C)NC(=O)c1nnn(-c2ccccc2)c1C1CC1,2.31%
5,COCc1nn(CC2CC2)c2c1CN(Cc1cccs1)CC2,51.26%
6,Cc1cc2c(=O)n3c(nc2s1)CCN(C(=O)c1cn(C)nc1C)CC3,66.16%
7,CN(CCCNC(=O)c1cccc(OCC(N)=O)c1)CC(F)(F)F,-163.17%
8,Cc1noc(C)c1CCC(=O)N1CCn2cccc2C1C (configuration not stated),-39.01%
9,CN1CCN2C(=O)N(C3CCCCC3)C[C@H]2C1,-22.32%
10,CC(=O)c1cccc(NC(=O)CCn2nc(-c3cccs3)oc2=O)c1,15.28%
11,Cn1cc(-c2nc(CN3CCc4c(ncn4C)C3)cs2)cn1,14.06%
12,CCOCC1CN(C(=O)c2ccco2)Cc2cnn(CC)c21 (configuration not stated),16.87%
13,Cc1cccc(NC(=O)C2CSCN2C(=O)c2cnccn2)c1C (configuration not stated),-1.85%
14,CNC(=O)[C@@H]1C[C@H]2CN(C(=O)c3ccco3)C[C@H]2N1C(C)C,-11.99%
15,COC(=O)CSc1nnc(CCNC(=O)OC(C)(C)C)o1,25.59%
16,COc1cc(I)c(Cl)cc1C(=O)N(C)C,32.04%
17,CCc1ccc(CN(C)c2cc(COC)nc3ccnn23)cc1,14.96%
18,CCSc1ccccc1C(=O)N1CCC(S(=O)(=O)c2nncn2C)CC1,59.08%
19,Cc1cc(C)c(C(=O)N2CCc3c(ncn3CCc3ccccc3)C2)[nH]1,0.51%
20,Cn1cnnc1C1CCN(C(=O)Cc2ccc3c(c2)OCCO3)CC1,5.14%
21,O=C(CCc1ccc(Cl)cc1)N[C@@H]1CC[C@@H](O)[C@@H]1O,-11.3%

row,Structure (SMILES),INHIBITION
1,COC(=O)CCC(=O)Nc1ccc(Br)c(C)n1,11.88%
2,CN(C)c1ccc(C(=O)NCCCNc2ccc(C(F)(F)F)cn2)cc1,25.74%
3,CN(CC(=O)N1CCOC(CCc2ccccc2)C1)Cc1ccccn1 (configuration not stated),3.94%
4,O=C(c1cccc(F)c1)N1CCC2(CC1)CN(c1ccccn1)CCO2,-29.13%
5,Cc1cccc2cc(C(=O)N3CCSCC3)n(C)c12,19.04%
6,CCN1CCN(CC(O)c2cc(Cl)ccc2Cl)CC1 (configuration not stated),-31.79%
7,CC(C)C[C@H](N)COc1cccc(F)c1Oc1ccc(Cl)cc1,32.24%
8,CC(=O)Nc1ccc(CN2CCc3[nH]cnc3C2c2nccn2C)cc1 (configuration not stated),-42.54%
9,Cc1cc2c(N)nc(=O)n(CC(=O)Nc3cccc(Cl)c3)c2s1,6.05%
10,Cc1nc(O)cc(CCNC(=O)CN2CCCCCC2)n1,4.12%
11,Cn1cc(NC(=O)c2cc3c(s2)CCCC3)cn1,-56.09%
12,Cc1cnn(CCNCC(=O)Nc2ccc(Cl)cn2)c1,-1.56%
13,NC(=O)CN1CCC(C(=O)NCc2nc(-c3ccc(F)cc3)cs2)CC1,14.19%
14,CCS(=O)(=O)N1CCC2(CCCN(Cc3ccc(F)c(F)c3)C2=O)C1 (configuration not stated),50.59%
15,Cc1noc2ncc(C(=O)N3CCCC3c3ccncc3)cc12 (configuration not stated),-52.51%
16,COCCN1CC(Nc2nc(C3CCCC3)nc3c2cnn3C)CC1=O (configuration not stated),40.4%
17,CC(C)S(=O)(=O)N1CCN(C(=O)c2cnn(C)c2Cl)CC1,12.98%
18,CC(C)n1nccc1NC(=O)NCCc1nc2ccc(F)cc2n1C,2.9%
19,COCC(=O)N1CCO[C@H]2[C@H](OC)CC[C@@H]21,7.86%
20,CC(CO)Nc1ccc(-c2nc(Cc3ccc(F)cc3)no2)cn1 (configuration not stated),57.75%
